{"source": "PubChem BioAssay AID371", "about": "(SRMLSC, 2006)", "note": "Hit rate of the full screen: of about 3,300 compounds, about 280 (8.5%) were called active. The sample holds actives, similar compounds and a random draw of the others, so the mix is not that of the screen.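 Rule for the calls: active = mean growth inhibition over the two runs of 50% or more; inactive = mean growth inhibition under 50%.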"}
{"assay": "A549 NSCLC cell proliferation inhibitors – ATP luminescence, human non-small cell lung line, primary screen (AID 371);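 note: compound exposure lasted 72 h before the ATP read; 0% = untreated cell signal and 100% = no luminescence left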", "conditions": "at 10 µM, hits give high values"}
{"smiles": "COc1cccc(Cn2c(NCC(C)C)nc3c2c(=O)n(C)c(=O)n3C)c1", "growth inhibition": "2.01% (inactive)"}
{"smiles": "COCCCNc1nc2c(c(=O)n(C)c(=O)n2C)n1Cc1cccc(OC)c1", "growth inhibition": "33.1% (inactive)"}
{"smiles": "NC(=O)C(c1ccccc1)C1CCCC1", "note": "(configuration not stated)", "growth inhibition": "2% (inactive)"}
{"smiles": "CCSc1nnc(N(CCC#N)CCC#N)s1", "growth inhibition": "4.31% (inactive)"}
{"smiles": "c1ccc(C2Nc3ccccc3-c3nc4ccccc4n32)nc1", "note": "(configuration not stated)", "growth inhibition": "26% (inactive)"}
{"smiles": "Cc1nnc2n(-c3ccccc3)c(=O)c3c4c(sc3n12)COC(C)(C)C4", "growth inhibition": "-0.59% (inactive)"}
{"smiles": "CCC(=O)Nc1cccc(-c2nnc(SCC(=O)NCc3ccco3)n2C)c1", "growth inhibition": "-4.64% (inactive)"}
{"smiles": "COc1ccc2c(c1)[nH]c1c(=O)n(CC3CCCO3)cnc12", "note": "(configuration not stated)", "growth inhibition": "8.24% (inactive)"}
{"smiles": "CCCCCOc1ccc(C(=O)NCC(=O)NCC(=O)OCC)cc1", "growth inhibition": "36.1% (inactive)"}
{"smiles": "Clc1ccc2nc(N3CCNCC3)nc(-c3ccccc3)c2c1", "growth inhibition": "92.3% (active)"}
{"smiles": "CCN(CC)CCCN1C(=O)C(=O)/C(=C(/O)c2ccccc2)C1c1cc(OC)ccc1OC", "note": "(configuration not stated)", "growth inhibition": "6.35% (inactive)"}
{"smiles": "CN(C)CCCN1c2ccccc2Sc2ccc(Cl)cc21", "growth inhibition": "92.2% (active)"}
{"smiles": "CCOc1ccc(S(=O)(=O)N(C)C)cc1-c1nc2c(C(C)(C)C)nn(C)c2c(=O)[nH]1", "growth inhibition": "-2.28% (inactive)"}
{"smiles": "COC(=O)/C=c1/s/c(=C(/C#N)C(=O)N2CCCCC2)n(-c2ccccc2)c1=O", "growth inhibition": "-4.39% (inactive)"}
{"smiles": "Cc1nnc(N2CCOCC2)c2ccccc12", "growth inhibition": "-0.2% (inactive)"}
{"smiles": "CCC(C)Nc1nc(OC)nc(N(C)C#N)n1", "note": "(configuration not stated)", "growth inhibition": "-4.98% (inactive)"}
{"smiles": "COc1ccc(CCCNC(=O)CC#N)cc1OC", "growth inhibition": "0.39% (inactive)"}
{"smiles": "c1ccc(N2CCN(c3nc(NCc4ccco4)c4ccccc4n3)CC2)cc1", "growth inhibition": "90.4% (active)"}
{"smiles": "Cc1ccc2[nH]c3c(c2c1)CN(C(=O)CN1CCN(c2ccccn2)CC1)CC3", "growth inhibition": "15.6% (inactive)"}
{"smiles": "Cc1ccc(C(=O)C2=C(O)C(=O)N(c3ncccn3)C2c2ccc(Cl)cc2)o1", "note": "(configuration not stated)", "growth inhibition": "-6.83% (inactive)"}
{"smiles": "COc1cc(C2NC(=O)NC(C)=C2C(=O)Nc2cccc(C)c2C)cc(OC)c1OC", "note": "(configuration not stated)", "growth inhibition": "0.87% (inactive)"}
{"smiles": "O=c1cc(O)nc2n1CCCS2", "growth inhibition": "2.49% (inactive)"}
{"smiles": "CCC(=O)Nc1ccc(-c2nnc(-c3ccccc3)o2)cc1", "growth inhibition": "33.7% (inactive)"}
{"smiles": "COc1ccccc1-c1c(C)oc2c(CN3CCN(C)CC3)c(O)ccc2c1=O", "growth inhibition": "-0.86% (inactive)"}
{"smiles": "COc1cccc(Cn2c(NCc3ccccn3)nc3c2c(=O)n(C)c(=O)n3C)c1", "growth inhibition": "23.9% (inactive)"}
{"smiles": "OCCN(CCO)c1ncnc2c1sc1nc(N3CCOCC3)c3c(c12)CCCC3", "growth inhibition": "58.3% (active)"}
{"smiles": "CC(C)OC(=O)[C@H]1[C@H](c2ccc(Cl)cc2)[C@@](C#N)(C(N)=O)[C@@H]2C=CC(C(N)=O)=CN21", "growth inhibition": "6.9% (inactive)"}
